The values below come from PubChem BioAssay (EPA / NIEHS).

Some compounds were tested as several samples or in several runs, with calls that do not always agree. The source made the active and inactive calls. Rule for the calls: active = hit-call score of the fitted dose curve at least 0.9, where 1 is the maximum; inactive = score below 0.9.

The nature of the assay: BSK_3C_TissueFactor: BioMAP Diversity Plus: 3C Assay for Tissue Factor Biomarker Activity (AID 2282997). Conditions: BioMAP 3C HUVEC, tissue factor biomarker readout; actives raise or lower the signal. As to the method:
BSK_3C is a cell-based, multiplexed-readout assay that uses umbilical vein endothelium, a human vascular primary cell, with measurements taken at 24 hours after chemical dosing in a 96-well plate.BSK_3C_TissueFactor is an assay component measured in the BSK_3C assay. It measures Tissue Factor antibody related to regulation of gene expression using ELISA technology.Data from the assay component BSK_3C_TissueFactor was analyzed into 1 assay endpoint. This assay endpoint, BSK_3C_TissueFactor, was analyzed with bidirectional fitting relative to DMSO as the negative control and baseline of activity. Using a type of binding reporter, gain or loss-of-signal activity can be used to understand changes in the signaling as they relate to the gene F3. Furthermore, this assay endpoint can be referred to as a primary readout, because this assay has produced multiple assay endpoints where this one serves a signaling function. To generalize the intended target to other relatable targets, this assay endpoint is annotated to the cytokine intended target family, where the subfamily is coagulation factor.
The levels of cell surface (or secreted, indicated by the prefix "s") biomarker endpoints were measured by ELISA. Overt cytotoxicity to cells in confluent adherent cultures (all systems other than the BT system) was assessed by measuring total protein levels using sulforhodamine B (SRB) staining in parallel cultures at the time of biomarker measurements, indicated as SRB endpoints. For proliferation assays for adherent cell types, individual cell types are cultured at sub-confluence and relative cell numbers quantified by SRB staining at time points optimized for each system (48 h: 3C and CASM3C systems; 72 h: BT and HDF3CGF systems; 96 h: SAg system). SRB was performed by staining cells with 0.1% SRB after fixation with 10% TCA and reading wells at 560 nm.Viability and proliferation of PBMC (T cells) was quantified by Alamar Blue reduction for the SAg and BT systems. For PBMC viability (referred to as PBMC Cytotoxicity within the assay endpoint names), cells were plated (75,000/well in a 96-well plate) and then chemical samples added for 1 h before addition of activators, SEB and TSST-1 (20 ng/mL final concentration each). Cells were incubated for 90 h. Then, Alamar Blue (20 uL/well) (Invitrogen, Cat DAL1100) was added for 6 h, and the plates were read with a fluorescence microplate reader at 546/580 nm (excitation/emission). For PBMC proliferation, cells were plated and activated as above but incubated for only 16 h prior to addition of Alamar Blue. Plates were read after 6 h.
Take `O=C1CN(N=Cc2ccc([N+](=O)[O-])o2)C(=O)N1`: the result was inactive.
On the same count and under the same terms, the result for `O=C(O)c1ccc2c(c1)nc(C(=O)NC1CCN(C3CC3)CC1)n2Cc1cc(-c2ccc(Cl)s2)on1` reads “inactive”; that for `CC(C)CC(C)O` (stereo not given), “inactive”.
The same measure, in the same setting: the result for `NC(=O)NN=Cc1ccc([N+](=O)[O-])o1` reads “inactive”.
Same read-out and setting: with `FC(F)=C(F)C(F)(F)C(F)(F)C(F)(F)C(F)(F)C(F)(F)C(F)(F)F` the entry was “inactive”.
Turning to `CC1(C)C(=O)N(Cl)C(=O)N1Cl`, the outcome was inactive.
Still for that read-out and setting: the result for `Cn1cc[nH]c1=S` reads “inactive”; that for `FC(F)C(F)(F)COCC1CO1` (stereo not given), “inactive”.
As usually defined, the AC50 is the concentration at which the activity in the assay is half-maximal. In the case of `CC(C)c1nnc2ccc(-c3ocnc3-c3cc(F)ccc3F)cn12`, the half-maximal activity concentration (AC50) was 0.743 µM (active).
On to `OCCC(F)(F)C(F)(F)C(F)(F)C(F)(F)F`, for which the outcome was inactive.
The same measure, in the same setting: with `CCCOc1ccc(S(=O)(=O)N2CCN(CC)CC2)cc1-c1nc2c(CC)n(Cc3ccccn3)nc2c(=O)[nH]1` the entry was “inactive”.
As to `c1ccc(C(O[C@@H]2CCCN(CCc3ccc4c(c3)OCO4)C2)c2ccccc2)cc1`, the outcome was inactive.
On to `CCOc1ccc2[nH]cc(C(=O)NCc3ccccc3)c(=O)c2n1`, for which the result was inactive.
As for `NNC(=O)c1ccncc1`, the outcome was inactive.
As to `OC[C@H]1O[C@@](CO)(O[C@H]2O[C@H](CO)[C@@H](O)[C@H](O)[C@H]2O)[C@@H](O)[C@@H]1O`, the outcome was inactive.
Still for that read-out and setting: with `NCC(F)(F)C(F)(F)C(F)(F)C(F)(F)F` the entry was “inactive”; with `FC(F)(F)C(F)(F)C(F)(F)C(F)(F)C(F)(F)C(F)(F)I`, “inactive”; with `OCc1ccccc1`, “inactive”.
Same read-out and setting: with `C[Si](C)(C)C(F)(F)C(F)(F)C(F)(F)F` the entry was “inactive”.
Consider `CCN(CC)C(=S)SSC(=S)N(CC)CC`, for which the AC50 is 20 µM (active).
For the compound `Cc1nc(-c2ccccn2)ncc1C(=O)Nn1cc(C)c2cc(F)ccc21`, the result was inactive.
Consider `CCCCCCCC1CCC(=O)O1` (stereo not given), for which the result was inactive.
As for `COS(C)(=O)=O`, the result was inactive.
For the compound `CCCCN1C(=O)[C@@H]([C@H](O)C2CCCCC2)NC(=O)C12CCN(Cc1ccc(Oc3ccc(C(=O)O)cc3)cc1)CC2`, the result was inactive.
As for `C=CN1CCCC1=O`, the result was inactive.
The same measure, in the same setting: the result for `O=C(O)[C@H](O)[C@@H](O)C(=O)O` reads “inactive”; that for `c1ccc2ncccc2c1`, “inactive”; that for `COCc1nnc(-c2ccc[n+]([O-])c2)n1-c1c(Cl)c(Cl)cc2[nH]c(=O)c(=O)[nH]c12`, “inactive”.
As to `Cc1nccn1-c1ccc(Sc2cccc(C3(C(N)=O)CCOCC3)c2)cc1`, the AC50 is 8.83 µM (active).
Regarding `OC(O)(C(F)C(O)(O)C(F)(F)F)C(F)(F)F`, the outcome was inactive and the AC50 was 13.6 µM (active).
Take `O=S(=O)(O)CCC(F)(F)C(F)(F)C(F)(F)C(F)(F)C(F)(F)C(F)(F)F`: the result was inactive.
As to `OCC(CO)(CO)CO`, the result was inactive.
Still for that read-out and setting: the result for `CCCCOC(=O)c1ccccc1` reads “inactive”; that for `O=S1(=O)CCCO1`, “inactive”; that for `NC(=O)N(O)[C@@H]1COc2cc(OCc3ccccc3)ccc21`, “inactive”.
On the same count and under the same terms, with `O=C(NO)C1(NS(=O)(=O)c2ccc(Oc3ccc(F)cc3)cc2)CCOCC1` the entry was “inactive”; with `FC(F)(F)COC(OCC(F)(F)F)OCC(F)(F)F`, “inactive”; with `OCCNCCO`, “inactive”.
The same measure, in the same setting: with `CC(=O)c1ccccc1` the entry was “inactive”.
